Rows were chosen to be rich in hits. Some 8.3% of all compounds tested hit in one or more screens of this group.
VP16 counter: VP16 counterscreen qHTS for inhibitors of ROR gamma transcriptional activity; actives 3.5% (n = 310,000); AID 2546, 2010; Drosophila S2 Gal4-VP16 UAS-luciferase, luminescence, 20 h; Potency, µM (highest dose often 53.6 µM), actives largely listed as inhibitors;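 also: Gal4-VP16 expression switched on by copper sulfate through the metallothionein promoter; nearly all actives have a fitted effect of over 50% in size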
MCF10A rereplic: A quantitative high throughput screen for small molecules that induce DNA re-replication in MCF 10a normal breast cells. actives 2.9% (n = 350,000). MCF 10A DNA re-replication, Hoechst nuclear intensity, 48 h. Potency, µM (doses to about 46.1 µM), usual class: activators; also: nearly all actives have a fitted effect of over 50% in size
Giardia kill: Small Molecules that selectively kill Giardia lamblia: qHTS. Giardia lamblia trophozoite viability. activity change, % at 7.66 µM, hits read low. actives 0.15% (n = 340,000); in the data active = activity change below about -80%; inconclusive = between about -30% and that limit;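 also: parasites exposed to compound for two days anaerobically before the ATP read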
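Luminescent ATP signal served as the viability read-out, measured 15-30 min after adding ATP detection reagent to trophozoites that had been incubated with compounds for 48 hrs at 37 deg C anaerobically at 100 cells/well.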
BCR signal inh: qHTS Assay to Find Inhibitors of Chronic Active B-Cell Receptor Signaling. ABC-DLBCL IkBa-CBG/CBR reporter, luminescence ratio, 4 h. Potency, µM (doses to about 46.1 µM), hits mostly inhibitors. actives 0.05% (n = 340,000); active = well fitted inhibition curve with a large enough effect in the signal ratio, with a control signal flat, not every such curve was filed as active; inconclusive = small, poorly fitted or top-dose-only effect, or effect the other way, or a change in a side signal; the % refers to the signal ratio
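Doxycycline induced both beetle luciferases in TMD8 lymphoma cells; IKK-driven degradation limits the IkappaBalpha-fused green signal, while red luminescence normalises for cell number and nonspecific effects. Compounds tested up to 46 uM, 4 hrs.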
SW480 rereplic: A quantitative high throughput screen for small molecules that induce DNA re-replication in SW480 colon adenocarcinoma cells; actives 1.8% (n = 340,000); Potency, µM (top dose mostly 46.1 µM), usual class: activators; SW480 DNA re-replication, Hoechst DNA content imaging, 48 h; AID 624297, 2012; also: nearly all actives have a fitted effect of over 55% in size
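Hoechst fluorescence of nuclei (405 nm excitation, 500-530 nm emission) measured by plate-scanning imager after 48 hr compound exposure at 37 C; re-replication scored as increased number of nuclei with elevated intensity.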
RORg inh: qHTS for inhibitors of ROR gamma transcriptional activity. Drosophila S2 Gal4-RORgamma UAS-luciferase reporter, 20 h. Potency, µM (series often up to 53.6 µM), most hits filed as inhibitors. actives 5.4% (n = 310,000). Nuclear receptor ROR-gamma (Mus musculus), P51450; also: nearly all actives have a fitted effect of over 60% in size
Target sequence (P51450 whole entry, looked up, the tested form may be a part): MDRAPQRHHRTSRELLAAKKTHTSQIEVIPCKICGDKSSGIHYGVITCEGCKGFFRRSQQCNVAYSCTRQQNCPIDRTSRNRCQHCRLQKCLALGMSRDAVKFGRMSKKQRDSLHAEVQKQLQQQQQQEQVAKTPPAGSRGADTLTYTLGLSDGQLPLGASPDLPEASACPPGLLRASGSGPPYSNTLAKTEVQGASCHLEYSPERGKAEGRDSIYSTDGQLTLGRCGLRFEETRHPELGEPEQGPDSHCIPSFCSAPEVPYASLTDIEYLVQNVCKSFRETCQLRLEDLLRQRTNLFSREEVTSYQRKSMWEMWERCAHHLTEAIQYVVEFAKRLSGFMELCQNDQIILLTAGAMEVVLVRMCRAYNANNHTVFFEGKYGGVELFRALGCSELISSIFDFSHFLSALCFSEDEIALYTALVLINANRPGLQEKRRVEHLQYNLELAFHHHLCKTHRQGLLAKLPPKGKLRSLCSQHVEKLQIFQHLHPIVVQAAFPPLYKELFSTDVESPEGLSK
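Luciferase reporter read in Schneider cells carrying Gal4-RORγ (mouse) and UAS-Photinus luciferase; cells given compound 1 h before 700 uM copper sulfate induction, then incubated 20 h at ambient temperature.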
Of the large screens only hits and unclear results are named; the others gave an inactive call. Unless noted, calls follow the shape of the dose curve; as a rule, active = well fitted curve in the direction sought with a large enough effect; inconclusive = small, poorly fitted or top-dose-only effect, or another doubt; inactive = no such curve, though single readings can be large; an effect the other way counts as inactive or inconclusive.

CCN(CC)S(=O)(=O)c1ccc(OC)c(NC(=O)c2cn(CC)c3nc(C)ccc3c2=O)c1	none
Cc1cccc(OCCC(=O)OC(C)C(=O)Nc2ccc(Cl)cn2)c1 (configuration not stated)	none (no result: VP16 counter, RORg inh)
Cc1ccc(N(C(=O)CCl)C(C(=O)NC2CCCCC2)c2cccnc2)cc1C (configuration not stated)	VP16 counter inconclusive, MCF10A rereplic 7.3µM, BCR signal inh inconclusive, SW480 rereplic inconclusive, RORg inh 11µM
O=[N+]([O-])c1cccnc1N1CCC(c2cc(-c3cccc(C(F)(F)F)c3)n[nH]2)CC1	VP16 counter inconclusive, MCF10A rereplic inconclusive, SW480 rereplic inconclusive, RORg inh 13µM
COc1cccc(NC(=S)Nc2cccc3ccccc23)c1	VP16 counter 6.31µM, RORg inh 0.112µM
COc1cc(SC)ccc1C(=O)Nc1nccs1	VP16 counter inconclusive, MCF10A rereplic inconclusive, Giardia kill inconclusive, BCR signal inh inconclusive, SW480 rereplic inconclusive, RORg inh 7.94µM
CCCCCN(C(=O)CCC(=O)OCC(=O)N(CC#N)c1ccccc1)c1c(N)n(CCCC)c(=O)[nH]c1=O	none (no result: VP16 counter, RORg inh)
CC(C)(C)OC(=O)CNC(=O)c1[nH]cnc1C(=O)Nc1ccc(CNC(=O)OC(C)(C)C)cc1	VP16 counter inconclusive, MCF10A rereplic inconclusive, BCR signal inh inconclusive, RORg inh 11µM
Cc1nnc(C)n1/N=C/c1c(O)ccc2ccccc12	none
Cc1cccc(NC(=O)CSc2nc3c([nH]c4ccccc43)c(=O)n2C)c1	VP16 counter inconclusive, MCF10A rereplic inconclusive, BCR signal inh inconclusive, SW480 rereplic inconclusive, RORg inh 13µM
CCCCn1nnc(NC(=O)c2ccco2)n1	none
Cc1cc(C(=O)COC(=O)c2ccc[nH]c2=O)c(C)n1-c1ccc(F)cc1	VP16 counter 7.08µM, RORg inh 10µM
COc1cc(OC)cc(C(=O)NCCNC(=O)c2ccccc2)c1	none
Cc1nnc(C)n1/N=C/c1cc2ccccc2nc1Cl	MCF10A rereplic inconclusive, BCR signal inh inconclusive
O=C(O)c1cccnc1C(=O)c1ccccc1	none (no result: VP16 counter, BCR signal inh, RORg inh)
O=C(NCc1ccccn1)Nc1ccccc1Cl	MCF10A rereplic inconclusive, SW480 rereplic inconclusive
Cc1ccc(C)c(C(C)NC(=O)C2CCCC2)c1 (configuration not stated)	none
Cc1nn2cc(-c3ccc(-c4ccccc4)cc3)nc2s1	VP16 counter inconclusive, RORg inh inconclusive
C=Cc1cc2c(cc1O)CCC1C2CCC2(C)C(O)CCC12 (configuration not stated)	MCF10A rereplic 10.3µM, SW480 rereplic inconclusive (no result: VP16 counter, BCR signal inh, RORg inh)
CC[C@H]1OC(=O)[C@H](C)C(=O)[C@H](C)[C@@H](OC2O[C@H](C)C[C@H](N(C)C)[C@@H]2O)[C@@](C)(OC)C[C@@H](C)C(=O)[C@@H](C)C2N(CCCCn3cnc(-c4cccnc4)c3)C(=O)O[C@@]21C (some centres not stated)	none (no result: Giardia kill, BCR signal inh)
CC(=O)CC(=O)Nc1ccc(C(N)=O)cc1	RORg inh 11µM
CC(=O)Oc1ccc(/C=C2/SC(=S)N(Cc3ccccc3)C2=O)cc1	MCF10A rereplic 3.26µM
O=C(c1ccccc1)N1CCC(c2nc(-c3ccc(S(=O)(=O)NCC4CCCO4)cc3)no2)CC1 (configuration not stated)	VP16 counter 8.9µM, MCF10A rereplic inconclusive
CCOc1ccccc1NC(=O)c1nc(S(=O)(=O)Cc2ccccc2)ncc1Cl	VP16 counter 4.47µM, MCF10A rereplic 4.11µM, BCR signal inh inconclusive, RORg inh 10µM
COc1ccc(S(=O)(=O)N(C)c2ccc(C(=O)Nc3ccccc3C(=O)N3CCOCC3)cc2)cc1OC	none
O=C(Cc1ccccc1)NC(=S)Nc1ccc2oc(-c3ccccc3)nc2c1	VP16 counter 7.08µM, BCR signal inh inconclusive, RORg inh 7.08µM (no result: MCF10A rereplic, Giardia kill, SW480 rereplic)
CCCCCCCc1c(C#N)c(N)[nH]c(=S)c1C#N	MCF10A rereplic inconclusive, RORg inh 8.9µM
Cc1cccc(OCc2n[nH]c(=S)n2C2CCCCC2)c1	VP16 counter 1.3µM, RORg inh 0.79µM
N#Cc1c(NCCCO)nc(NCc2ccccc2)c2c1CCN(Cc1ccccc1)C2	MCF10A rereplic inconclusive, BCR signal inh inconclusive
CCc1ccc(C(C(=O)NC2CCCC2)N(C(=O)c2csnn2)C2CC2)cc1 (configuration not stated)	BCR signal inh inconclusive

Screening data as filed in PubChem BioAssay.
